# Sampled rows, rich in hits. Any-hit rate of the full collection: about 5.7%.
# RORg inh: blocks mouse ROR gamma transcriptional activity; AID 2551; Drosophila S2 Gal4-RORgamma UAS-luciferase reporter, 20 h; 310,000 compounds, 5.4% hits; Potency, µM (titrated, usually from 53.6 µM), inactives show at the highest dose activity change, negative = inhibition, usual class: inhibitors; P51450; also: nearly all actives have a fitted effect of over 60% in size
#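 Read-out: Photinus luciferase luminescence; inhibitors lower reporter signal. Insect Schneider cells with Gal4-ROR gamma fusion under metallothionein promoter, UAS reporter; 700 uM final copper sulfate induction, 20 hr, ambient temperature.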
# B2AR arrestin: agonists driving beta-arrestin recruitment to human beta2-adrenergic receptor. beta-arrestin recruitment to beta2AR, cell-based reporter. Potency, µM (highest dose often 46.1 µM), without a hit: top-dose activation, actives largely listed as activators. 330,000 compounds, 0.02% hits;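 also: 0% = DMSO controls and full agonism = EC100 isoproterenol or metaproterenol; nearly all actives have a fitted effect of over 65% in size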
# NPSR antag: neuropeptide S receptor (human) antagonism, cAMP; Q6W5P4; CHO-NPSR cells, cAMP TR-FRET, antagonist mode; Potency, µM (highest dose often 38.3 µM), for inactives: at the top dose activity change, negative = inhibition, hits mostly inhibitors; 220,000 compounds, 1% hits; also: nearly all actives have a fitted effect of over 50% in size
# Target sequence (Q6W5P4 whole entry, looked up): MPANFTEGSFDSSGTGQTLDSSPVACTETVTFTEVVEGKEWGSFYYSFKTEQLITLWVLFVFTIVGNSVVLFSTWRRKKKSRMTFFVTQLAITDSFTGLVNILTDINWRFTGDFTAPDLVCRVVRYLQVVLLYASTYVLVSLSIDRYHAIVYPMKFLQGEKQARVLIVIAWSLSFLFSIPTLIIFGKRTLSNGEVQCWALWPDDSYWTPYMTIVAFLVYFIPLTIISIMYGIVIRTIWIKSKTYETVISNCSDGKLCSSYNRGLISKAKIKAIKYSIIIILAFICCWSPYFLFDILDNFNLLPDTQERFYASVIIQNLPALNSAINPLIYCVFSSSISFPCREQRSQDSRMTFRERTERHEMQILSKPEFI
# VP16 counter: inhibits Gal4-VP16 luciferase reporter, ROR gamma counter-screen; Drosophila S2 Gal4-VP16 UAS-luciferase, luminescence, 20 h; Potency, µM (titrated, usually from 53.6 µM), without a hit: at the highest dose activity, negative = inhibition, actives largely listed as inhibitors; 310,000 compounds, 3.5% hits; AID 2546;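 also: Gal4-VP16 expression switched on by copper sulfate through the metallothionein promoter; nearly all actives have a fitted effect of over 50% in size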
# Active calls of the source: *; ? = inconclusive; / = no result shown; [ ] = another dose, or the depositor's remark. Calls follow the shape of the dose curve; as a rule, active = well fitted curve in the direction sought with a large enough effect; inconclusive = small, poorly fitted or top-dose-only effect, or another doubt; inactive = no such curve, though single readings can be large; an effect the other way counts as inactive or inconclusive. Unless noted, % is scaled to controls: 0 for no effect and ±100 for the full control effect; potency is read from the fitted curve at half-maximal effect.
SMILES,RORg inh,B2AR arrestin,NPSR antag,VP16 counter
CCOC(=O)c1c[nH]c(=S)n1C,11.2µM*,-0.5%,-39.1%,-1.5%
CN(C)S(=O)(=O)c1ccc(-c2csc(N/N=C/c3ccco3)n2)cc1,-58.4%,-0.8%,-8.9%,?
c1cn(-c2cc(-c3ccc4c(c3)OCO4)ncn2)cn1,-20.4%,/,/,-9.0%
CNC(=S)NC12CC3CC(CC(C3)C1)C2,2.51µM*,-0.1%,3.4%,7.94µM*
CCOC(=O)CSc1nnc(-c2ccc(OC)cc2OC)o1,8.91µM*,-0.7%,-8.1%[46.1 µM],?
Cn1c(=O)cc(SCC(=O)NCC2CCCO2)c2ccc(Cl)cc21 (stereo not drawn),-5.9%,-0.6%,10µM*,?
N#Cc1c(NC(=O)c2ccccc2)sc2c1CCC2,-14.9%,0.3%,-12.5%[46.1 µM],0.9%
CC1(C)CC(=O)C2=C(C1)O[C@@]1(c3ccsc3)Cc3cc(C#N)ccc3C2O1,1.9%[10 µM],0.1%[9.22 µM],/,3.1%[10 µM]
O=C(Nc1nc(N2C(=O)c3ccccc3C2=O)n(-c2ccccc2)n1)c1ccc(F)cc1,10µM*,-0.6%,-1.2%[46.1 µM],?
Cn1cccc1/C=N/n1c(-c2ccco2)n[nH]c1=S,11.2µM*,0.1%,-2.8%,-4.5%
COc1ccc2nc(C)cc(SCC(=O)N/N=C/c3ccc(O)c(O)c3)c2c1,-17.9%,0.3%,-4.0%,1.3%
Cc1ccc2c(c1)C1CN(C)CCC1N2C(=S)NC(=O)c1ccc(Br)cc1 (stereo not drawn),0.112µM*,-0.8%,-21.2%,-72.9%
Cc1cc(C)c2c(=O)n(CC(=O)NC3CCCC3)sc2n1,?,0.4%,-38.4%,?
Cc1cc(C)c2nc(Nc3nc(-c4ccccc4)cc(=O)[nH]3)nc(C)c2c1,0.631µM*,-0.2%,-2.8%,2.24µM*
C=CCNC(=S)/N=c1/ccccn1CC,10µM*,0.3%,11.6%,-2.1%
C=CCn1c(-c2ccc(OC)cc2)nc2ccccc21,?,-0.2%,-23.8%[46.1 µM],0.1%
CCC(=O)NC(=S)Nc1ccc(NC(=O)c2ccco2)c(OC)c1,12.6µM*,-0.5%,-22.0%,?
Cc1cccnc1Nc1nc(-c2ccc(O)cc2O)cs1,6.31µM*,-0.4%,-19.4%[46.1 µM],?
Nc1nc(-c2ccccn2)nc(N)c1Cc1ccc(Cl)cc1Cl,3.98µM*,0.3%,-18.1%,8.91µM*
CC(C)CC(=O)NC(=S)Nc1cccc(NC(=O)c2ccccc2Cl)c1,?,-0.1%,-20.3%[46.1 µM],?
CNCCCC1c2ccccc2C=Cc2ccccc21,25.2%,-0.9%,1.7%,-0.9%
COc1ccc(NC(=S)NC(=O)/C=C/c2ccc(F)cc2)cc1,?,0.4%,/,-13.5%
CCCC(=O)N1CCN(c2ccc(NC(=O)c3ccc([N+](=O)[O-])o3)cc2)CC1,?,0.2%,7.94µM*,-12.3%
Fc1ccc(NC(=S)NNc2ncc(C(F)(F)F)cc2Cl)c(F)c1,5.01µM*,-1.3%,-13.2%,?
Cc1cccc(NC(=O)N2CCN(Cc3ccc4c(c3)OCO4)CC2)c1C,8.7%,-0.9%,2.8%,-0.8%
N[C@H](CO)Cc1cnc[nH]1,-8.7%,/,/,?
O=C(CNC(=O)c1cccc(Cl)c1)N/N=C/C=C/c1ccccc1,?,0.1%,-29.7%,?
C=CCNC(=S)NNC(=O)c1ccccc1OCC,-24.9%,-0.3%,5.1%,-6.8%
O=C(NCCc1ccccc1)c1cccc(N2CCCC2=O)c1,11.2µM*,0.2%,/,10µM*
COCCCNC(=O)c1cccn2c(=O)c3cc4ccccc4cc3nc12,-31.1%,-0.6%,?,7.0%
